We go through 8 compounds from PubChem BioAssay (NCI).

This is part of a sample that, as a whole, favours compounds with a hit. Of some 83,000 tested, about 20% had one in any assay.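 Cells were grown in 96-well plates and exposed to the test compound at a single concentration for 48 hours; results are reported as percent growth, with values below 10 considered active.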 Values without a mark were called inactive. Active and inactive are the calls of the source.

Among the test systems are SR leukemia; OVCAR-8 ovarian; OVCAR-5 ovarian; OVCAR-4 ovarian; SK-OV-3 ovarian; IGROV1 ovarian; OVCAR-3 ovarian; HS 578T breast; NCI/ADR-RES ovarian; T-47D breast; BT-549 breast; MDA-MB-435 melanoma; SW-620 colon; MCF7 breast; HCT-116 colon; HCC-2998 colon; KM12 colon; RPMI-8226 leukemia.
What all share (assay): NCI-60 one-dose screen, 48 h (100 = growth as untreated, 0 = no growth, -100 = all killed)
Common to all, as to conditions: 10 µM unless noted

Consider `COc1ccccc1-n1cc(C#N)c(N)c1C(=O)c1ccc(Cl)cc1`, for which the growth in the experiment on SR leukemia was 23.5%; in the experiment with OVCAR-8 ovarian, 96.7%; with OVCAR-5 ovarian it was 109%; in the experiment on OVCAR-4 ovarian it was 98.2%; in the experiment with SK-OV-3 ovarian, 101%; in the experiment with IGROV1 ovarian, 78%. For the same compound, the growth with OVCAR-3 ovarian is 63.7%; in the experiment on HS 578T breast, 74.6%; in the experiment on NCI/ADR-RES ovarian it was 41.1%; in the experiment on T-47D breast, 88.3%; in the experiment on BT-549 breast, 92.7%; in the experiment with MDA-MB-435 melanoma, -16.7% (active). The growth was 40.8% in the experiment on SW-620 colon; 32.3% in the experiment with MCF7 breast; 63.5% with HCT-116 colon; 68.2% with HCC-2998 colon; 58.2% in the experiment with KM12 colon.

On to `Cc1cc(C)c2sc(=O)n(Cc3nnc(SCCC(=O)O)o3)c2n1`, for which the growth is 79.2% in the experiment on SR leukemia; 99.8% in the experiment with RPMI-8226 leukemia; 104% in the experiment with OVCAR-8 ovarian; 99.4% in the experiment with OVCAR-5 ovarian; 105% in the experiment on SK-OV-3 ovarian; 102% with IGROV1 ovarian. The growth in the experiment on HS 578T breast was 103%; in the experiment on NCI/ADR-RES ovarian it was 102%; with T-47D breast, 89.5%; in the experiment with BT-549 breast it was 123%; in the experiment with MDA-MB-435 melanoma it was 103%; with SW-620 colon it was 103%. Further, the growth in the experiment with MCF7 breast is 97%; in the experiment on HCT-116 colon, 103%; with KM12 colon it was 106%.

On to `O=C(CNc1nc(-c2cccc([N+](=O)[O-])c2)cs1)Nc1cccc([N+](=O)[O-])c1`, for which the growth in the experiment on SR leukemia was 2.66% (active); in the experiment with OVCAR-8 ovarian it was -3.29% (active); in the experiment with OVCAR-5 ovarian it was -12.9% (active); in the experiment with OVCAR-4 ovarian, 5.36% (active); in the experiment with SK-OV-3 ovarian, -23.9% (active); in the experiment on IGROV1 ovarian, -28.3% (active). Besides, the growth in the experiment on OVCAR-3 ovarian was 5.33% (active); in the experiment with HS 578T breast it was -11.8% (active); in the experiment with NCI/ADR-RES ovarian, -11.4% (active); in the experiment with T-47D breast it was -5.2% (active); in the experiment with BT-549 breast, 15.2%; with MDA-MB-435 melanoma it was -15.5% (active). In addition, the growth is 1.81% (active) in the experiment on SW-620 colon; -1.07% (active) in the experiment on MCF7 breast; -8.55% (active) in the experiment on HCT-116 colon; -55.9% (active) in the experiment on HCC-2998 colon; 4.12% (active) with KM12 colon.

For `Cn1cc(CNc2nc3ccc(OC/C(=C/F)CN)cc3o2)ccc1=O`, the growth in the experiment with SR leukemia is 117%; in the experiment with OVCAR-8 ovarian it was 111%; with OVCAR-5 ovarian it was 101%; with OVCAR-4 ovarian it was 106%; in the experiment with SK-OV-3 ovarian it was 109%; in the experiment with IGROV1 ovarian, 102%. Moreover, the growth in the experiment on OVCAR-3 ovarian is 112%; in the experiment with HS 578T breast, 103%; in the experiment on NCI/ADR-RES ovarian, 102%; in the experiment on T-47D breast it was 105%; with BT-549 breast, 99.8%; in the experiment on MDA-MB-435 melanoma it was 104%. The growth in the experiment on SW-620 colon was 107%; in the experiment on MCF7 breast it was 91.7%; in the experiment with HCT-116 colon, 103%; in the experiment with HCC-2998 colon, 99%; in the experiment with KM12 colon, 105%.

Regarding `COc1cc2oc(-c3cccc(NC(=O)c4cc(N)ccc4Cl)c3)cc(=O)c2c(OC)c1OC`, the growth in the experiment with SR leukemia was 82.6%; in the experiment on RPMI-8226 leukemia it was 60.2%; in the experiment on OVCAR-5 ovarian, 109%; in the experiment on SK-OV-3 ovarian, 124%; in the experiment with IGROV1 ovarian, 99.5%; in the experiment on HS 578T breast, 114%. Also, the growth in the experiment on NCI/ADR-RES ovarian was 100%; in the experiment on T-47D breast, 62.4%; in the experiment with BT-549 breast, 89.4%; with MDA-MB-435 melanoma it was 89.5%; in the experiment on SW-620 colon, 110%; in the experiment with MCF7 breast, 96.1%. Also, the figures for the growth in the experiment with HCT-116 colon, in the experiment on HCC-2998 colon and with KM12 colon were 101%, 101% and 96.4%, respectively.

With `O=C1CC(=O)N2CSCN(C(c3ccccc3)c3nc4ncncc4[nH]3)C2=N1` (stereo unspecified), the growth was 118% with SR leukemia; 107% in the experiment on RPMI-8226 leukemia; 111% in the experiment with OVCAR-5 ovarian; 113% in the experiment on SK-OV-3 ovarian; 99.3% with IGROV1 ovarian; 107% in the experiment on OVCAR-3 ovarian. Further, the growth in the experiment on HS 578T breast is 107%; in the experiment with NCI/ADR-RES ovarian, 99.3%; in the experiment with T-47D breast it was 98.8%; with BT-549 breast it was 105%; in the experiment on MDA-MB-435 melanoma, 107%; in the experiment on SW-620 colon it was 102%. The growth was 93.9% in the experiment with MCF7 breast, 105% with HCT-116 colon, 99.4% in the experiment with HCC-2998 colon and 103% with KM12 colon.

For `COc1ccc(-c2nn(-c3ccc(S(C)(=O)=O)cc3)cc2/C=N/O)cc1`, the growth in the experiment with SR leukemia is 107%; in the experiment with OVCAR-8 ovarian, 101%; in the experiment on OVCAR-5 ovarian, 101%; in the experiment on OVCAR-4 ovarian, 113%; in the experiment with SK-OV-3 ovarian, 108%; in the experiment with IGROV1 ovarian, 106%. The growth in the experiment on OVCAR-3 ovarian is 122%; in the experiment on HS 578T breast it was 108%; in the experiment on NCI/ADR-RES ovarian it was 107%; in the experiment with T-47D breast it was 106%; with BT-549 breast, 112%; with MDA-MB-435 melanoma, 109%. Also, the growth with SW-620 colon was 104%; with MCF7 breast, 106%; with HCT-116 colon, 107%; in the experiment on HCC-2998 colon, 115%; in the experiment with KM12 colon it was 104%.

With `COc1cc(Cn2cc3c(c2)-c2onc(CN4CCOCC4)c2CC3)cc(OC)c1OC`, the growth with SR leukemia was 114%; in the experiment with RPMI-8226 leukemia, 91%; in the experiment on OVCAR-5 ovarian, 95%; in the experiment on OVCAR-4 ovarian it was 74%; in the experiment with SK-OV-3 ovarian it was 106%; in the experiment on IGROV1 ovarian, 99.8%. Besides, the growth in the experiment on OVCAR-3 ovarian is 113%; in the experiment with HS 578T breast, 110%; with NCI/ADR-RES ovarian, 100%; in the experiment on T-47D breast, 79.3%; with BT-549 breast it was 96.7%; with MDA-MB-435 melanoma, 101%. Besides, the growth in the experiment with SW-620 colon is 112%; with MCF7 breast it was 89%; with HCT-116 colon, 104%; in the experiment on HCC-2998 colon, 105%; with KM12 colon, 101%.
